Source: PubChem BioAssay (NCATS)
Inconclusive results are not listed. Activity calls are given as the source filed them. Unless noted, calls follow the shape of the full dose curve.

How the values were obtained:
[1] = target: Glucocorticoid receptor (Homo sapiens) (UniProt P04150); experiment: qHTS assay for small molecule agonists of glucocorticoid receptor signaling (AID 588532; active = well fitted curve in the direction sought with a large enough effect in the signal ratio, with a control signal flat; the % refers to the signal ratio;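 also: 100% = dexamethasone at 0.1 µM and 0% = DMSO only wells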); settings: HeLa MMTV-bla, beta-lactamase ratio, agonist, 18 h; stronger effect = higher value; percent of dexamethasone control, DMSO zero
Glucocorticoid receptor (Homo sapiens), sequence (P04150 whole entry, looked up): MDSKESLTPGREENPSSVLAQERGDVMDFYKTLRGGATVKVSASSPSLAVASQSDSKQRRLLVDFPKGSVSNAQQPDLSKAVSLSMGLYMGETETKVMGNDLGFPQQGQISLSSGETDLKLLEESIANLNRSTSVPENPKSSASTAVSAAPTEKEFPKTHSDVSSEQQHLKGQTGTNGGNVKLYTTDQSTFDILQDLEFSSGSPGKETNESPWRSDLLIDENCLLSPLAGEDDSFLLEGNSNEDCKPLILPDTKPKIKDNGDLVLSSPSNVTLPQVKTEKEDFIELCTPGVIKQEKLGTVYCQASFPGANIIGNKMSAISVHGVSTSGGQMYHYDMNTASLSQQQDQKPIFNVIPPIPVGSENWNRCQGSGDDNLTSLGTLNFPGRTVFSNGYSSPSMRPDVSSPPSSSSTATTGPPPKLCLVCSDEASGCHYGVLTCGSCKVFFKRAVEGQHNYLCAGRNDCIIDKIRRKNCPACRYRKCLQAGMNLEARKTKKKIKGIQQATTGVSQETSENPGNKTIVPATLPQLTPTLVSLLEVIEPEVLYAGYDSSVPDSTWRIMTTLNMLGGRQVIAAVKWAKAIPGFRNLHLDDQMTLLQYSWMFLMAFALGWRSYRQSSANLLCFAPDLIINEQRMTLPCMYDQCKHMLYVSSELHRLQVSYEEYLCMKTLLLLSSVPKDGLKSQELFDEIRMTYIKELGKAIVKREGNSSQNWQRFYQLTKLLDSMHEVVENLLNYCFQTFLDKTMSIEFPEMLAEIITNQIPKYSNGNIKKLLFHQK
Outline: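 Titration series, up to 92 uM, applied to GRE-bla HeLa cells for 18 h at 37 C. Detection by CCF4 FRET substrate after 2 h at RT.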

[2] = target: Glucocorticoid receptor (Homo sapiens) (UniProt P04150); experiment: qHTS assay for small molecule antagonists of glucocorticoid receptor signaling (AID 588533; active = well fitted inhibition curve with a large enough effect in the signal ratio, with a control signal flat, not every such curve was filed as active; the % refers to the signal ratio;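 also: cells stimulated with 2 nM dexamethasone as agonist; % is scaled to controls: 0 for no effect and ±100 for the full control effect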); settings: HeLa MMTV-bla, GRE beta-lactamase ratio, antagonist mode, 18 h; series mostly up to 76.8 µM
Outline: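 Antagonist-mode qHTS: compound titrations added to GRE-bla HeLa cells, then dexamethasone 2 nM final; 18 h, 37 C. CCF4 FRET fluorescence normalized to dexamethasone and DMSO; IC50 from Hill fit.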

[3] = target: Peroxisome proliferator-activated receptor gamma (Homo sapiens) (UniProt P37231); experiment: qHTS assay for small molecule agonists of peroxisome proliferator-activated receptor gamma signaling (AID 588536; active = well fitted curve in the direction sought with a large enough effect in the signal ratio, with a control signal flat, not every such curve was filed as active; the % refers to the signal ratio;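 also: 0% = DMSO basal wells and 100% = rosiglitazone at 2 µM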); settings: HEK293 PPARg-UAS-bla, beta-lactamase ratio, 16 h, percent of rosiglitazone response, DMSO as zero; series mostly up to 76.7 µM
Peroxisome proliferator-activated receptor gamma (Homo sapiens), sequence (P37231 whole entry, looked up): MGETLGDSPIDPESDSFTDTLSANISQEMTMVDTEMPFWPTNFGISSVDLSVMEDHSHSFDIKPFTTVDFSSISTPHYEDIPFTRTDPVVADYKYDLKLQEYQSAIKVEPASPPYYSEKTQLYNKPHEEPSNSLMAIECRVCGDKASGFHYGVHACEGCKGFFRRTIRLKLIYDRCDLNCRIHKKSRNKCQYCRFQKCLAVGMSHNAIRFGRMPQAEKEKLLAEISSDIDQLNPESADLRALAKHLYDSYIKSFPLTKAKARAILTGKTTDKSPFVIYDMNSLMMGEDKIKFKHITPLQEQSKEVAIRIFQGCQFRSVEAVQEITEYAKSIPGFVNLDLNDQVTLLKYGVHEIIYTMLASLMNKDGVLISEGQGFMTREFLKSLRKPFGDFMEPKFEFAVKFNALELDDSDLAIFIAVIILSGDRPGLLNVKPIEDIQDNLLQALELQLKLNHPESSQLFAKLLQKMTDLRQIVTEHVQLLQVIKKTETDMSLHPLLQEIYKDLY
Outline: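 Using GeneBLAzer HEK293 cells, response was quantified by CCF4 fluorescence and normalized between basal DMSO (0%) and rosiglitazone 2 uM (100%); curves yielded half-maximal stimulation concentration and efficacy.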

[4] = target: Vitamin D3 receptor (Homo sapiens) (UniProt P11473); experiment: qHTS assay for small molecule antagonists of vitamin D receptor signaling (AID 588541); settings: HEK293T VDR-UAS-bla, beta-lactamase ratio, antagonist mode; series mostly up to 76.7 µM;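 also: receptor activated by calcitriol during compound treatment; % is scaled to controls: 0 for no effect and ±100 for the full control effect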
Vitamin D3 receptor (Homo sapiens), sequence (P11473 whole entry, looked up): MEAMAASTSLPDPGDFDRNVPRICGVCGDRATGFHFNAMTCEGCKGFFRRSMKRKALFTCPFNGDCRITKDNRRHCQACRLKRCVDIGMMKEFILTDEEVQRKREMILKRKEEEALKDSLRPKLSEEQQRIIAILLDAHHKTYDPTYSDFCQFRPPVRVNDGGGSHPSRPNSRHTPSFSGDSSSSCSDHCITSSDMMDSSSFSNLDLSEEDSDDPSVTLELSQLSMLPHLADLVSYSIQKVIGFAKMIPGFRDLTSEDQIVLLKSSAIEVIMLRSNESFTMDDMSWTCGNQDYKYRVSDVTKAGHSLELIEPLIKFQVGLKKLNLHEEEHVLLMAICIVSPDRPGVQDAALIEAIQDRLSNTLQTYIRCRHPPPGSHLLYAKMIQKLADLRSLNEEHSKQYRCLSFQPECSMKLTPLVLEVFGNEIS
Outline: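 VDR-UAS-bla HEK293T cells (2000/well, 2% charcoal-stripped FBS) were treated with titrated compounds plus 1-alpha,25-dihydroxyvitamin D3 (50 nM or 3 nM final) for 16 h at 37 C. CCF4 beta-lactamase fluorescence was read; Hill fits gave IC50.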

[5] = target: Vitamin D3 receptor (Homo sapiens) (UniProt P11473); experiment: qHTS assay for small molecule agonists of vitamin D receptor signaling (AID 588543); settings: HEK293T VDR-UAS-bla, beta-lactamase ratio, 16 h; series mostly up to 76.8 µM;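 also: 0% = DMSO basal and 100% = reference agonist control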
Outline: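 VDR-UAS-bla HEK293T cells, 2000/well, 2% charcoal-stripped FBS; compound titration 16 h at 37 C; CCF4 beta-lactamase ratio read. Normalized to 50 nM 1-alpha,25-dihydroxyvitamin D3 (100%) and DMSO; Hill fit gives EC50, efficacy.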

[6] = qHTS assay for small molecule agonists of retinoid X receptor alpha signaling (AID 588544); settings: HEK293T RXRa-UAS-bla, beta-lactamase reporter, 18 h; 530 nm emission;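 as to activation: 0% = DMSO basal wells and 100% = reference agonist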
[7] = target: Retinoic acid receptor RXR-alpha (Homo sapiens) (UniProt P19793); experiment: as above; settings: HEK293T RXRa-UAS-bla, beta-lactamase reporter, 18 h; series mostly up to 76.7 µM
Retinoic acid receptor RXR-alpha (Homo sapiens), sequence (P19793 whole entry, looked up): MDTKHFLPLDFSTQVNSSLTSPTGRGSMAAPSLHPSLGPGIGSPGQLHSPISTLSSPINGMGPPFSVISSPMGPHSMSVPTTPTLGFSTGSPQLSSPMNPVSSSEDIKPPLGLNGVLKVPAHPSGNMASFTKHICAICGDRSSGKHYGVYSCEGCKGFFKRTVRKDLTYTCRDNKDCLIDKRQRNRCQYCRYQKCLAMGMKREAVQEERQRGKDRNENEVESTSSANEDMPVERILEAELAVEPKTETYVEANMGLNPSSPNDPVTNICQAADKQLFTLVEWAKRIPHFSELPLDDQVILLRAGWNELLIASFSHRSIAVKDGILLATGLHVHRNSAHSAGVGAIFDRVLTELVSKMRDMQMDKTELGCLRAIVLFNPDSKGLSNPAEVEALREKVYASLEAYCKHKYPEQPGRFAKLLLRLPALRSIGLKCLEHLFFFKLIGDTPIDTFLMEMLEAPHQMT

[8] = target: Thyroid hormone receptor beta (Homo sapiens) (UniProt P10828); experiment: qHTS assay for small molecule agonists of thyroid hormone receptor beta signaling (AID 588545); settings: TR-UAS-bla GripTite HEK 293, beta-lactamase ratio, agonist mode, 18 h, percent of T3 response, DMSO as zero; series mostly up to 76.7 µM;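 also: 0% = DMSO only and 100% = 10 nM T3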
Thyroid hormone receptor beta (Homo sapiens), sequence (P10828 whole entry, looked up): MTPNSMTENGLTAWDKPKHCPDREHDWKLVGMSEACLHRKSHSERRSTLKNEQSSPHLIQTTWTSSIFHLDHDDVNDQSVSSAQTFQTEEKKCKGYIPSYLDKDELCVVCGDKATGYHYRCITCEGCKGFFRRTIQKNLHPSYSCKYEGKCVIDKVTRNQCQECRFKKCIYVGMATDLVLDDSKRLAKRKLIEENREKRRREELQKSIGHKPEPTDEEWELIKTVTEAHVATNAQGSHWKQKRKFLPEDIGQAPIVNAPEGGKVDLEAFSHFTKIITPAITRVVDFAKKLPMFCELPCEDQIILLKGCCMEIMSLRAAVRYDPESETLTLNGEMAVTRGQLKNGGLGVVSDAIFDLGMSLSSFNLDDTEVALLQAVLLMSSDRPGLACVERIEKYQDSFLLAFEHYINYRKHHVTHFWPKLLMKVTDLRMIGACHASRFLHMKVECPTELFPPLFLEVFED
Outline: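 Compounds were tested as agonists in TR-UAS-bla-GripTite HEK 293 cells. After 18 hrs at 37 C, CCF4 substrate was added and fluorescence read after 2 hrs at room temperature.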

[9] = qHTS assay for small molecule antagonists of retinoid X receptor alpha signaling (AID 588546; active = well fitted inhibition curve with a large enough effect in the signal ratio, with a control signal flat, not every such curve was filed as active; the % refers to the signal ratio;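 also: cells stimulated with 9-cis-retinoic acid as agonist; % is scaled to controls: 0 for no effect and ±100 for the full control effect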); settings: HEK293T RXRa-UAS-bla, beta-lactamase ratio, antagonist mode; measured here: W530 green channel, cytotoxicity proxy
Outline: (§1)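 Beta-lactamase reporter inhibition, read as CCF4 fluorescence ratio (ex 405, em 460/530 nm) after 2 h at RT. HEK293T UAS-bla cells, 2500/well, were stimulated with 9-cis-RA at 500 or 100 nM final alongside test compound for 18 h at 37 C.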

[10] = target: Retinoic acid receptor RXR-alpha (Homo sapiens) (UniProt P19793); experiment: as above; settings: HEK293T RXRa-UAS-bla, beta-lactamase ratio, antagonist mode
Outline: as §1

[11] = target: Thyroid hormone receptor beta (Homo sapiens) (UniProt P10828); experiment: qHTS assay for small molecule antagonists of thyroid hormone receptor beta signaling (AID 588547; active = well fitted inhibition curve with a large enough effect in the signal ratio, with a control signal flat, not every such curve was filed as active; the % refers to the signal ratio;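 also: cells stimulated with 0.4 nM T3 agonist during compound exposure; % is scaled to controls: 0 for no effect and ±100 for the full control effect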); settings: TR-UAS-bla HEK293, beta-lactamase ratio, antagonist mode, 18 h
Outline: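 TR-UAS-bla GripTite HEK293 cells in 2% charcoal/dextran FBS medium were preincubated 4 h at 37 C, given compound (0.59 nM to 92 uM) plus 0.4 nM T3 (final) for 18 h, then CCF4 for 2 h at RT; Hill fit gave IC50.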

[12] = target: Voltage-gated inwardly rectifying potassium channel KCNH2 (Homo sapiens) (UniProt Q12809); experiment: qHTS Assay for Small Molecule Inhibitors of the Human hERG Channel Activity (AID 588834; active = well fitted curve in the direction sought with a large enough effect; an effect the other way counts as inactive or inconclusive;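 also: top concentration of the series differs between compounds; % is scaled to controls: 0 for no effect and ±100 for the full control effect; lower thallium flux fluorescence means stronger hERG block; nearly all actives have a fitted effect of over 50% in size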); settings: U2OS BacMam hERG, FluxOR thallium flux fluorescence; series mostly up to 92.2 µM
Voltage-gated inwardly rectifying potassium channel KCNH2 (Homo sapiens), sequence (Q12809 whole entry, looked up): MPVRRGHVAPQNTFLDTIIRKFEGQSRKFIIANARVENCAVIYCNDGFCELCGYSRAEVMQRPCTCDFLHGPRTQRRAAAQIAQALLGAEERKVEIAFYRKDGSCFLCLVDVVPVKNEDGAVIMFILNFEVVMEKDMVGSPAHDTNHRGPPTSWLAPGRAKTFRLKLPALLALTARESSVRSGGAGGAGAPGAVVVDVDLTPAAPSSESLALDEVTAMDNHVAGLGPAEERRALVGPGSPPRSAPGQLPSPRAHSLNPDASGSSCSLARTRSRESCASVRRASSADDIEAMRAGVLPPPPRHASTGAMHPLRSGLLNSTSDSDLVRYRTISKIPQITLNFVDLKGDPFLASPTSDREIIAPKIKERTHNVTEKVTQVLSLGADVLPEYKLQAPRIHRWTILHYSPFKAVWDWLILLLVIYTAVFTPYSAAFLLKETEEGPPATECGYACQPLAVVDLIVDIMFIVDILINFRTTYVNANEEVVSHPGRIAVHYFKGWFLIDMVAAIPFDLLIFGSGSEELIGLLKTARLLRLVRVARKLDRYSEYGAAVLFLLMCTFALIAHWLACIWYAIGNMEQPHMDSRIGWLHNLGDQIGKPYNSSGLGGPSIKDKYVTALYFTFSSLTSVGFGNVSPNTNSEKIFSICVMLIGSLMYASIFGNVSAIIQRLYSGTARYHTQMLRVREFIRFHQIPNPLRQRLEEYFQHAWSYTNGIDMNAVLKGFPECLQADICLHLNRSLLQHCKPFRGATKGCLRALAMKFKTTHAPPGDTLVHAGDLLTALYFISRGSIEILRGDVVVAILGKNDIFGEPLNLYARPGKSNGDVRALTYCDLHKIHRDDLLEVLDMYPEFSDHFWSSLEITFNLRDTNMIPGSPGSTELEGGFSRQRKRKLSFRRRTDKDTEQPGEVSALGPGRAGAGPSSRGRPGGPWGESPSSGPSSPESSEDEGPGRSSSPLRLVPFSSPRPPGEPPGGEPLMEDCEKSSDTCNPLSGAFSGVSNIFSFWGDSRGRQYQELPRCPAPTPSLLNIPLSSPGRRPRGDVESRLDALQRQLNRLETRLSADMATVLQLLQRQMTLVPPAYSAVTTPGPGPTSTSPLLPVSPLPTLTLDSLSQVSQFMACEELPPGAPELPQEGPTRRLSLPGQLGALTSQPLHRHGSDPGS
Outline: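 Thallium serves as surrogate for K+ influx through BacMam-delivered hERG in U2OS cells. Compounds are added for about 10 minutes after dye loading; stimulation buffer then starts flux, monitored kinetically on FDSS.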

[13] = target: Luciferin 4-monooxygenase (Photinus pyralis) (UniProt P08659); experiment: Biochemical firefly luciferase enzyme assay for NPC (AID 624030; active = well fitted curve in the direction sought with a large enough effect; an effect the other way counts as inactive or inconclusive; also: nearly all actives have a fitted effect of over 70% in size; also: potency is read from the fitted curve at half-maximal effect); settings: purified P. pyralis luciferase, luminescence, 5 min; series mostly up to 58.6 µM
Luciferin 4-monooxygenase (Photinus pyralis), sequence (P08659 whole entry, looked up): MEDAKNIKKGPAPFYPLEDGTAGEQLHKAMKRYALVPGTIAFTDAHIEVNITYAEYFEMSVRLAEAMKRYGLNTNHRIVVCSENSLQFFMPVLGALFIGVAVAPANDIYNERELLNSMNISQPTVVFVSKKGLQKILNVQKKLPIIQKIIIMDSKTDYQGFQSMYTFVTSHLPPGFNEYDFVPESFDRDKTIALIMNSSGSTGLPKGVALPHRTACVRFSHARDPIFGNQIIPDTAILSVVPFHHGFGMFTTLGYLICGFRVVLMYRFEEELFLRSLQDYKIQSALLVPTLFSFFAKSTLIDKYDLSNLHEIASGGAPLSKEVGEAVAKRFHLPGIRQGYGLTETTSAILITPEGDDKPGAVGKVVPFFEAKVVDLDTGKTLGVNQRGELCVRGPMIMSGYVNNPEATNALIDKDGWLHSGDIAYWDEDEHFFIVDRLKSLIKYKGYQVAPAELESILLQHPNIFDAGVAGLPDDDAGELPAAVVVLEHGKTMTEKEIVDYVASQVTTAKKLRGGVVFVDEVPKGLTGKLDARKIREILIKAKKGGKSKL
Outline: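 Counter-screen for direct inhibition of the luciferase enzyme by approved-drug library compounds, run at 10 nM enzyme in 50 mM Tris acetate (final). Luminescence was read within 5 min of enzyme-buffer addition and normalized to PTC124 versus DMSO (0%).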

[14] = S16 Schwann cell PMP22 intronic element firefly luciferase assay (AID 624032; active = well fitted curve in the direction sought with a large enough effect; an effect the other way counts as inactive or inconclusive; also: potency is read from the fitted curve at half-maximal effect; nearly all actives have a fitted effect of over 30% in size); settings: S16 rat Schwann cells, PMP22 element FLuc, 24 h
Outline: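 Rat S16 Schwann cells stably carrying a PMP22 intronic element-driven Fluc reporter were seeded overnight, then exposed to compounds for 24 h at 37 °C. Luminescence was normalized to PTC124 (positive control) and DMSO (0% activity).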

[15] = S16 Schwann cell PMP22 intronic element beta-lactamase assay (AID 624044); settings: S16 rat Schwann cells, PMP22 element beta-lactamase FRET, 24 h; also: potency is read from the fitted curve at half-maximal effect; nearly all actives have a fitted effect of over 15% in size
Outline: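 Beta-lactamase reporter under a PMP22 intronic regulatory element in stable S16 rat Schwann cells; 24 h compound exposure. 460 nm blue signal normalized between DMSO (0%) and potassium clavulanate, with 535 nm FRET tracking viability; curves classed by r2 and response.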

[16] = target: Androgen receptor (Homo sapiens) (UniProt P10275); experiment: qHTS assay for small molecule antagonists of androgen receptor signaling (AID 588516; active = well fitted curve in the direction sought with a large enough effect in the signal ratio, with a control signal flat, not every such curve was filed as active; the % refers to the signal ratio; also: potency is read from the fitted curve at half-maximal effect); settings: AR-UAS-bla HEK293, beta-lactamase ratio, antagonist mode, 16 h; series mostly up to 76.8 µM
Outline: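 AR-UAS-bla GripTite HEK 293 cells (2000/well) treated with compound titrations plus 10 nM R1881 for 16 h at 37C. Beta-lactamase read by CCF4 FRET (460/530 nm); IC50 from Hill fits, normalized to R1881 and DMSO control wells.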

[17] = S16 Schwann cell viability assay (CellTiter-Glo assay) (AID 624031; active = well fitted curve in the direction sought with a large enough effect; an effect the other way counts as inactive or inconclusive;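 also: native untransfected S16 rat Schwann cells; cellular ATP luminescence as a viability measure; plate controls were DMSO-treated cells for no effect and cell-free wells for full effect; nearly all actives have a fitted effect of over 70% in size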); settings: S16 rat Schwann cells viability, 24 h; series mostly up to 57.5 µM
Outline: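 Cells were seeded at 500-750 per well in phenol red-free DMEM with 10% FBS and left overnight. Compounds or DMSO were pinned in, incubation ran 24 h at 37 °C/5% CO2, then CellTiter-Glo reagent was added and luminescence measured.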

[18] = qHTS assay for small molecule antagonists of peroxisome proliferator-activated receptor delta signaling (AID 588535; active = well fitted inhibition curve with a large enough effect in the signal ratio, with a control signal flat, not every such curve was filed as active; the % refers to the signal ratio;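 as to max response: cells co-treated with a PPAR-delta agonist as stimulator during compound exposure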); settings: HEK293T PPARd-UAS-bla, beta-lactamase FRET ratio, 18 h; 460 nm channel
Outline: (§2)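 Compounds tested in titration on PPAR-delta-UAS-bla HEK293T cells grown in charcoal/dextran-stripped serum (2%); beta-lactamase activity read via CCF4 emission at 460 and 530 nm.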

[19] = target: Peroxisome proliferator-activated receptor delta (Homo sapiens) (UniProt Q03181); experiment: as above; settings: HEK293T PPARd-UAS-bla, beta-lactamase FRET ratio, 18 h; series mostly up to 76.7 µM
Peroxisome proliferator-activated receptor delta (Homo sapiens), sequence (Q03181 whole entry, looked up): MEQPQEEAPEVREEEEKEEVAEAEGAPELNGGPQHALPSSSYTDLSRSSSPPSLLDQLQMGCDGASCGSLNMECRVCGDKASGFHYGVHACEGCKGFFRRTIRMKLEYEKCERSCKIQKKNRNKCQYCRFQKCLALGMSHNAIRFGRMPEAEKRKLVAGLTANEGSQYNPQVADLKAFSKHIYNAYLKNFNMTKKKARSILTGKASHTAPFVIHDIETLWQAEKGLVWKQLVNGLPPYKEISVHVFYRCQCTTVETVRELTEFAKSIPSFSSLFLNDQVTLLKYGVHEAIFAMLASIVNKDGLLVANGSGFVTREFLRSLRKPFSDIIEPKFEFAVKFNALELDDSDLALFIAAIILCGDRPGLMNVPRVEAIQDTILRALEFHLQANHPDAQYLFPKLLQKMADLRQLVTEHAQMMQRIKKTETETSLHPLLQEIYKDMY
Outline: as §2

[20] = qHTS assay for small molecule agonists of the antioxidant response element (ARE) signaling pathway (AID 651741; active = well fitted activation curve with a large enough effect in the signal ratio; the % refers to the signal ratio; also: potency is read from the fitted curve at half-maximal effect); settings: HepG2 ARE-bla reporter, beta-lactamase FRET ratio, 16 h
Outline: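 Beta-lactamase reporter expression driven by the antioxidant response element in HepG2 cells was detected by fluorescence with LiveBLAzer B/G FRET substrate (2 h, room temperature) following 16 h compound treatment at 37 C.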

CC(=O)O[C@@H]1CC(C)=C2[C@H]1[C@H](C)CC[C@H]2/C=C(\C)C(=O)O
12.6%: max response [6]
inactive: activation [1] 9.44% | outcome [2] | outcome [3] | outcome [4] | outcome [5] | outcome [7] | outcome [8] | max response [10] 22.1% | activity change % (negative = inhibition) [11] 19.9% | outcome [12]
-4.2%: max response [9]

CC[C@]1(O)CC2CN(CCc3c([nH]c4ccccc34)[C@@](C(=O)OC)(c3cc4c(cc3OC)N(C)[C@H]3[C@@](O)(C(=O)OC)[C@H](OC(C)=O)[C@]5(CC)C=CCN6CC[C@]43[C@@H]65)C2)C1 (stereo partly specified)
active: Potency [14] 721 nM | Potency [15] 224 nM
inactive: Potency [13]

CC(=O)O[C@H]1C(=O)[C@@]2(C)[C@H]([C@H](OC(=O)c3ccccc3)[C@]3(O)C[C@H](OC(=O)[C@H](O)[C@@H](NC(=O)c4ccccc4)c4ccccc4)C(C)=C1C3(C)C)[C@]1(OC(C)=O)CO[C@@H]1C[C@@H]2O
-13.7%: max response [6]
active: Potency [16] 50.1 nM
inactive: outcome [5] | outcome [7] | outcome [8] | activity change % (negative = inhibition) [11] -8.03% | outcome [12] | Potency [13] | outcome [17]

Cc1ccc(N)cc1O
6.75%: max response [6]
-3.5%: max response [9]
active: Potency [20] 42.2 µM
inactive: Potency [16] | activation [1] 0.383% | outcome [2] | outcome [19] | outcome [3] | outcome [4] | outcome [5] | outcome [7] | outcome [8] | max response [10] 0.585% | activity change % (negative = inhibition) [11] -1.32% | outcome [12]
-0.329%: max response [18]

Nc1ccccc1N
1.4%: max response [9]
active: Potency [13] 2.63 µM | Potency [20] 18.8 µM
-23.4%: max response [18]
12.1%: max response [6]
inactive: activation [1] 10.6% | outcome [2] | outcome [19] | outcome [3] | outcome [4] | outcome [5] | outcome [7] | outcome [8] | max response [10] -8.62% | activity change % (negative = inhibition) [11] -38.2% | outcome [12]
